Laboratory results published in PubChem BioAssay (NCATS).
A number with no mark means an inactive call. Records with an inconclusive call do not appear. Where a call stands in place of a potency, no number is given. Calls of active or inactive are those of the source. Calls come from the whole dose curve; as a rule, active = well fitted curve in the direction sought with a large enough effect; inconclusive = small, poorly fitted or top-dose-only effect, or another doubt; inactive = no such curve, though single readings can be large; an effect the other way counts as inactive or inconclusive.

Columns and labels:
[1] = P-glycoprotein substrates identified in KB-8-5-11 adenocarcinoma cell line, qHTS therapeutic library screen (AID 1346987); note: nearly all actives have a fitted effect of over 65% in size; note: potency is the fitted concentration of half-maximal effect
Procedure, shortened: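 Human cervical adenocarcinoma KB-8-5-11 cells, selected in colchicine to over-express P-gp and assayed without it, were exposed for 72 h to titrated compounds. An ATP-based luminescent viability signal gave AC50.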

[2] = tested on: Zika virus NS2B-NS3 protease (linked construct); assay: Primary screen NINDS Rhodamine qHTS for Zika virus inhibitors (AID 1347160); note: nearly all actives have a fitted effect of over 55% in size; note: potency is the fitted concentration of half-maximal effect
Procedure, shortened: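 Aprotinin served as in-plate control. Conditions: 25 nM linked NS2B-NS3, pH 8.0 Tris buffer, titrated compounds, 15 min preincubation and 15 min reaction with 1.5 microM Rhod110 substrate at room temperature.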

[3] = Primary qHTS for inhibitors of nuclear receptor binding SET domain protein 2 (NSD2) in an isogenic RCH-ACV NSD2 p.E1099K mutant (9B) (AID 1645876); note: nearly all actives have a fitted effect of over 70% in size; note: potency is the fitted concentration of half-maximal effect
[4] = tested on: Nanoluciferase (engineered Oplophorus gracilirostris luciferase); assay: Primary Nanoluciferase (NLuc) qHTS assay for identification of artifact compounds. (AID 1845222);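 note: NLuc secreted into diluted conditioned medium of S16 cells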
Procedure, shortened: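 NLuc from S16 cell medium (1:55) plus test compounds, 15 min, room temperature. Luminescence after Nano-Glo (1:100) addition, 5 min.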

[5] = Primary redox qHTS assay for identification of artifact compounds. (AID 1845223)
Procedure, shortened: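 Redox-cycling detection via DTT (250 uM final) oxidation coupled to Amplex Red (25 uM)/HRP (250 mU/mL) in HBSS. 15 min preincubation plus 30 min after DTT, room temperature. Ex/Em 525/598 nm; 4-parameter Hill fit against DMSO and 10 uM DA3003.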

HaCat = assay: Cytotoxic Profiling of Annotated Libraries Using Quantitative High-Throughput Screening (AID 1296008); details: Five cell lines viability, CellTiter-Glo ATP luminescence, 48-72 h; max response: hits give low values; note: nearly all actives have a fitted effect of over 60% in size; note: potency is the fitted concentration of half-maximal effect
Procedure, shortened: (§1)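 Cytotoxicity was measured as CellTiter-Glo ATP luminescence, read after 10 min at room temperature. Compound treatment of the cells lasted 48 or 72 hr at 37 degrees Celsius in a qHTS format.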

CASKI = assay: Primary qHTS to identify gynecologic anti-cancer compounds using libraries of approved drugs and bioactive compounds (AID 1345084); details: Gynecologic cancer cell panel viability, ATPlite luminescence, 48 h; series mostly up to 57.5 µM; note: nearly all actives have a fitted effect of over 55% in size; note: potency is the fitted concentration of half-maximal effect
Procedure, shortened: (§2)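 Cells, 1,000 per well, plated 16 h, then exposed 48 h at 37 C to compounds. Viability by ATPlite luminescence after 15 min at room temperature.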

JEG-3 = assay: as above; details: Gynecologic cancer cell panel viability, ATPlite luminescence, 48 h; series mostly up to 57.5 µM
Procedure, shortened: as §2

OV90 = assay: as above; details: Gynecologic cancer cell panel viability, ATPlite luminescence, 48 h; series mostly up to 57.5 µM
Procedure, shortened: as §2

Tov-21-G = assay: as above; details: Gynecologic cancer cell panel viability, ATPlite luminescence, 48 h; series mostly up to 57.5 µM
Procedure, shortened: as §2

[6] = target: Calcium and integrin-binding protein 1 (Homo sapiens) (UniProt Q99828); assay: Primary qHTS for Identification of Calcium Integrin Binding Protein 1 (CIB1) Competitor (AID 1508620);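 note: GST tagged CIB1 binding a fluorescein labelled alphaIIb integrin peptide tracer; top concentration of the series differs between compounds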
Procedure, shortened: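 CIB1-GST (1 uM final) and compound incubated 15 min at room temperature before adding FITC-alphaIIb peptide tracer (100 nM final). Competition for binding read by fluorescence polarization (ex 480, em 540) after another 15 min at room temperature.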

[7] = target: Glutathione peroxidase 1 (Homo sapiens) (UniProt P07203); assay: Primary qHTS Assay for Inhibitors of Recombinant Selenoprotein Glutathione Peroxidase 1 (GPX1) (AID 1845191); note: nearly all actives have a fitted effect of over 65% in size
Procedure, shortened: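 NADPH consumption tracked by fluorescence at 340/450 nm between t=0 and t=15 min, room temperature. Final mix: 10 nM GPX1, 100 nM glutathione reductase, 1 mM GSH, 0.5 mM NADPH, 0.5 mM cumene hydroperoxide, 0.01% BSA; 30 min compound–enzyme preincubation.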

[8] = target: Phospholipid hydroperoxide glutathione peroxidase GPX4 (Homo sapiens) (UniProt P36969); assay: Primary qHTS Assay for Inhibitors of Recombinant Selenoprotein Glutathione Peroxidase 4 (GPX4) (AID 1845192); note: nearly all actives have a fitted effect of over 65% in size
Procedure, shortened: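 NADPH consumption followed by fluorescence at 340/450 nm, t=0 and after 15 min at room temperature. Reaction started with cumene hydroperoxide (0.5 mM final) after 30 min compound–GPX4 preincubation; final 200 nM GPX4, 100 nM GR, 1 mM GSH, 0.5 mM NADPH.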

[9] = target: Luciferin 4-monooxygenase (Photinus pyralis) (UniProt P08659); assay: Primary firefly luciferase (FLuc) qHTS assay for identification of artifact compounds. (AID 1845220); details: outcome: dose series up to 54.1 µM unless noted; note: nearly all actives have a fitted effect of over 60% in size
Procedure, shortened: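 FLuc 10 nM; luciferin 10 uM; ATP 10 uM; Tris-acetate pH 7.6, Mg-acetate 10 mM; 15 min RT preincubation; 5 min reaction; luminescence.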

[10] = Primary fluorescence-based thiol-reactive (MSTI) qHTS assay for identification of artifact compounds. (AID 1845221);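 note: thiol-reactive compounds lower the probe fluorescence signal; nearly all actives have a fitted effect of over 65% in size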
Procedure, shortened: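 MSTI probe at 4 uM final in 2% DMSO/PBS pH 7.4; compounds, 1 h at room temperature in dark. Fluorescence Ex/Em 525/598 nm, normalised to Acetyl-MSTI and MSTI, fitted to 4-parameter Hill.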

KB-3-1 = assay: Cytotoxic Profiling of Annotated Libraries Using Quantitative High-Throughput Screening (AID 1296008); details: Five cell lines viability, CellTiter-Glo ATP luminescence, 48-72 h; max response: hits give low values; note: nearly all actives have a fitted effect of over 60% in size; note: potency is the fitted concentration of half-maximal effect
Procedure, shortened: as §1

Glutathione peroxidase 1 (Homo sapiens), sequence (P07203 whole entry, looked up): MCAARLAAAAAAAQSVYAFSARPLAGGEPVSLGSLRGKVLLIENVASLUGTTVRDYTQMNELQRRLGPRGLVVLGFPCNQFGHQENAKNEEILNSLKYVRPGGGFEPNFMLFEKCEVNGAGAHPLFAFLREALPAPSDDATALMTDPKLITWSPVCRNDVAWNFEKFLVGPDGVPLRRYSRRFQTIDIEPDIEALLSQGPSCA
Phospholipid hydroperoxide glutathione peroxidase GPX4 (Homo sapiens), sequence (P36969 whole entry, looked up): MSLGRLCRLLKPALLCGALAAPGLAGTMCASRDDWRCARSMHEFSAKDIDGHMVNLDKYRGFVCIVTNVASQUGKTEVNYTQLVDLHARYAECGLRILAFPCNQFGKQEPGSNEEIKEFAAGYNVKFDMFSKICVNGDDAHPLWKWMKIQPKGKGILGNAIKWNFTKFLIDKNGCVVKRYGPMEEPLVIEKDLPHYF
Calcium and integrin-binding protein 1 (Homo sapiens), sequence (Q99828 whole entry, looked up): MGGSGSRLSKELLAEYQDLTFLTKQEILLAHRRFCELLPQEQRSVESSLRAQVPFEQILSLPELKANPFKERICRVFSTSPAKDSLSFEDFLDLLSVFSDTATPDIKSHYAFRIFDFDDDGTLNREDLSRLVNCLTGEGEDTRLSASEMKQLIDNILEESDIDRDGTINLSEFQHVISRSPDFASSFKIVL

| Compound | Potency [1] | Potency [2] | Potency [3] | Potency [4] | Potency [5] | Potency (HaCat) | Potency (CASKI) | Potency (JEG-3) | Potency (OV90) | Potency (Tov-21-G) | Potency [6] | Potency [7] | Potency [8] | outcome [9] | max response (HaCat) [%] | Potency [10] | Potency (KB-3-1) | outcome (HaCat) | max response (KB-3-1) [%] |
| --- | --- | --- | --- | --- | --- | --- | --- | --- | --- | --- | --- | --- | --- | --- | --- | --- | --- | --- | --- |
| CC(C)=CCC[C@]1(C)C=Cc2c(O)c3c(c(CC=C(C)C)c2O1)O[C@]12C(=C[C@@H]4CC1C(C)(C)O[C@@]2(C/C=C(/C)C(=O)O)C4=O)C3=O | 4.11 µM (active) | 2.82 µM (active) | 0.578 µM (active) | inactive | inactive | 4.61 µM (active) | 2.24 µM (active) | 3.98 µM (active) | 5.01 µM (active) | 7.94 µM (active) |  |  |  |  |  |  |  |  |  |
| CC(=O)O[C@H]1C(=O)[C@]2(C)C(O)C[C@H]3OC[C@@]3(OC(C)=O)[C@H]2[C@H](OC(=O)c2ccccc2)[C@]2(O)C[C@H](O)C(C)=C1C2(C)C (some centres undefined) | inactive | inactive |  | inactive | inactive |  |  | inactive | inactive | inactive | inactive | inactive | inactive | inactive | -29.4 |  |  |  |  |
| CC(=O)OC[C@]12C[C@H](OC(C)=O)C(C)=C[C@H]1O[C@@H]1[C@H](O)[C@@H](O)[C@@]2(C)[C@]12CO2 | 0.904 µM (active) | inactive | 0.101 µM (active) | inactive | inactive | 1.28 µM (active) | 1.41 µM (active) | 5.62 µM (active) | 3.16 µM (active) |  | inactive | inactive | inactive | inactive |  | inactive | 0.18 µM (active) |  |  |
| CCCCCn1cc(C(=O)C2C(C)(C)C2(C)C)c2ccccc21 | inactive | inactive | inactive | inactive | inactive |  | inactive | inactive | inactive | inactive | inactive | inactive | inactive | inactive |  | inactive |  | inactive | 5.27 |
| CC(C)OC(=O)c1ccnc2cc(C(OCCN3CCCCC3)c3ccccc3Cl)sc12 (centres undefined) | 20.6 µM (active) | inactive | 14.5 µM (active) | inactive |  |  | inactive | inactive |  | inactive |  | inactive | inactive | inactive |  | inactive |  | inactive |  |
| CCOC(=O)C1(CCc2ccccc2)CCN(Cc2ccc(NC(C)=O)cc2)CC1 |  | inactive |  | inactive | inactive |  | inactive | inactive | inactive | inactive | inactive | inactive | inactive | inactive | 1.98 | inactive |  |  | -17.7 |
